Screens: PubChem, several laboratories
Bead autofluor – flagged as autofluorescent in microsphere protease counterscreen; compound autofluorescence counterscreen, microsphere flow cytometry; active compounds read high; fluorescence intensity (concentration not given with the values); 360,000 tested, 3.1% active; in the data active = fluorescence intensity above about 16000; inconclusive = no clear call, values can overlap the other calls
Anthrax LF prot – blocks Bacillus anthracis lethal factor protease; multiplex microsphere protease cleavage assay, LF; 360,000 tested, 0.12% active; inhibition, % at 10 µM; note: plate controls were buffer without enzyme for full effect and enzyme alone for no effect
Target sequence (P15917 whole entry, looked up): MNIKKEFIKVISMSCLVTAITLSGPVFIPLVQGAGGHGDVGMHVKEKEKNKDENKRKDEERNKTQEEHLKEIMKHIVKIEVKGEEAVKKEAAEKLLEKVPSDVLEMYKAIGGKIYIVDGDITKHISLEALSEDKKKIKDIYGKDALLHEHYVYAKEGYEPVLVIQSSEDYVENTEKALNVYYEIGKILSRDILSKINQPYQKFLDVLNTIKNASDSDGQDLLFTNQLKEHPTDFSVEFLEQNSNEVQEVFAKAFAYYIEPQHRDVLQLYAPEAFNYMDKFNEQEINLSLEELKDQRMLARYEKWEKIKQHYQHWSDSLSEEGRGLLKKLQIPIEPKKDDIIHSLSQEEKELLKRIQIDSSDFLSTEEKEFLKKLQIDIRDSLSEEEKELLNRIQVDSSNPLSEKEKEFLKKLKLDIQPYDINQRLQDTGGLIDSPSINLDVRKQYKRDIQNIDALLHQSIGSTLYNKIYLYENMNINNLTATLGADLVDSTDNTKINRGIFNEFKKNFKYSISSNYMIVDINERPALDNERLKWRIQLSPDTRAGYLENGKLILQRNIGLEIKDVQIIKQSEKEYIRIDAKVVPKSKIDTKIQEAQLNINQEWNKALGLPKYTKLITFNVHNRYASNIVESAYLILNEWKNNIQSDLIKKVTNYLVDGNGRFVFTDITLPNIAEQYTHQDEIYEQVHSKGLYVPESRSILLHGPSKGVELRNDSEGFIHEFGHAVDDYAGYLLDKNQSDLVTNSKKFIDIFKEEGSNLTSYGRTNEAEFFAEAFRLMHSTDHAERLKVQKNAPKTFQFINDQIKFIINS
MazF activator – increases E. coli MazEF RNase cleavage of RNA; FAM/BHQ RNA-DNA oligo cleavage fluorescence, 5 h; activation, % at 20 µM; 350,000 tested, 0.32% active; AID 504720; in the data active = activation above about 50%
BoNT-A LC inh2 – inhibitors of Botulinum neurotoxin A light chain protease | multiplex microsphere protease substrate cleavage, flow cytometry | 360,000 tested, 0.17% active | inhibition, % at 10 µM; note: plate controls were buffer without enzyme for full effect and enzyme alone for no effect
BoNT-F LC inh – inhibitors of Botulinum neurotoxin F light chain protease; 360,000 tested, 0.22% active; Multiplex microsphere protease cleavage assay, flow cytometry; AID 588497; inhibition, % at 10 µM; in the data active = inhibition above about 35%, passing the limit was not always enough; inconclusive = no clear call, values can overlap the other calls; note: plate controls were buffer without enzyme for full effect and enzyme alone for no effect
* marks the source's active call; other numbers are inactive results; ? = inconclusive; nt = not tested or not shown; + = active, no number. Only some compounds are listed: those with a hit (about 3.6% of all), similar ones and a draw of the others. Cut-off read from the data, not from the text of the source, unless noted: active = inhibition above about 30%; inconclusive = no clear call, values can overlap the other calls; inactive = below that.

SMILES	Bead autofluor	Anthrax LF prot	MazF activator	BoNT-A LC inh2	BoNT-F LC inh
CCCC(=O)N1CCN(c2ccc([N+](=O)[O-])c(NC(C)c3ccccc3)c2)CC1 (stereo not given)	16602*	-3	-8	-1	-4
Cc1ccc2nc(-c3ccc(C#N)cc3)c(Cc3ccccn3)n2c1	6480	4	nt	2	2
CCN(CC)c1ccc(C(=O)c2ccccc2C(=O)O)c(O)c1	23518*	-2	5	?	-5
CC1(C)CC(=O)C(c2c[nH]c3ccccc23)C(=O)C1	4444	4	5	0	-1
COc1ccc(-c2c(NC(C)=O)n(C)c3ccccc3c2=O)cc1	16417*	-14	-14	?	17
COc1ccc(NC(=O)c2ccc(C(=O)Nc3ccc(OC)cc3OC)cc2)c(OC)c1	2009	3	-9	0	-2
CCn1cnc2c1c(=O)n(CC(=O)O)c(=O)n2Cc1ccccc1	3920	15	14	2	-7
CCCCCc1ccc(-c2ccc(=O)[nH]n2)cc1	3900	0	3	0	4
Cc1ccc(OCc2cc(C(=O)N3CCN(C4CCCCC4)CC3)no2)cc1C	5866	0	-9	0	-4
Cc1nn(Cc2ccccc2)c(C)c1NC(=O)c1cc(-c2cccs2)on1	16449*	-3	-2	0	0
CC1(C(=O)Nc2ccc3c(c2)OCO3)CCN1C(=O)Cc1cccc2ccccc12 (stereo not given)	3969	-2	nt	0	-6
CC(=O)NCCCNC(=S)NCCCN(Cc1ccc(Cl)cc1)c1ccc(Br)cn1	3655	-6	nt	0	-4
Cc1[nH]n(-c2ccccc2)c(=O)c1C=Nc1ccc2[nH]c(=O)[nH]c2c1	6998	3	90*	1	7
CC(C)[C@H](NC(N)=O)C(=O)Nc1cccc(S(=O)(=O)NC2=NCCCCC2)c1	5056	-3	-2	2	1
CCN(CC(=O)Nc1cc(Cl)ccc1C)CC(=O)NC1CC1	3838	-4	4	0	-7
C=C(C)COc1ccc2oc(C)c(C(=O)OCCOC)c2c1	24480*	-4	-1	?	-4
CCOC(=O)C1CCCN(C(=O)c2cn(CC)c3ccc(S(=O)(=O)N4CCCC4)cc3c2=O)C1 (stereo not given)	16154*	-4	4	1	-2
CCOC(=O)N1CCN(C(=O)c2cccc(-n3c(=S)[nH]c4cc(Cl)ccc4c3=O)c2)CC1	20777*	-2	-5	-2	-4
O=C(NCC1CC1)c1cccc2c1C(=O)c1ccc(N3CCCC3)cc1S2(=O)=O	4247	2	-151	2	-1
COc1ccc(C(=O)N/N=C(\C)CC(=O)Nc2ccc3ccccc3c2)c(OC)c1	5748	-4	-7	-1	2
C[C@H]1CN([C@@H](C)CO)C(=O)c2cc(Br)cnc2O[C@@H]1CN(C)S(C)(=O)=O	3086	-6	4	-1	-5
Cc1c(NS(=O)(=O)N2CCCC2)c(=O)n(-c2ccccc2)n1C	22285*	-2	-9	1	4
O=C(NCC1CCCCC1)c1cc(S(=O)(=O)N2CCOCC2)ccc1F	3833	0	-7	1	-4
O=C(Nc1cccc(C(F)(F)F)c1)c1ccco1	23988*	-4	8	-3	-4
Cn1c(CSc2nc3ccccc3s2)n[nH]c1=S	3682	0	8	0	-14
SMILES	Bead autofluor	Anthrax LF prot	MazF activator	BoNT-A LC inh2	BoNT-F LC inh
O=C(c1ccc2c(c1)N(Cc1ccccc1)C(=O)c1ccccc1S2)N1CCCC1	21624*	1	-3	?	4
Cc1cccc(-n2[nH]c(C)c(C=Nc3ccc4[nH]c(=O)[nH]c4c3)c2=O)c1	1986	-2	154*	-1	-8
CCOC(=O)c1ccc(CC(=O)c2oc3cc(O)ccc3c2C)o1	11555	-1	67*	0	-12
Cc1cc2n(n1)C(c1ccccc1)Nc1ccccc1-2 (stereo not given)	16831*	-1	2	-2	-3
CCc1nc2ccc(C(=O)Nc3cccc(OCC(=O)N(C)C)c3)cn2c1N(C)C(=O)c1ccncc1	3862	-3	nt	0	-4
O=C(Nc1ccc(-n2nncc2-c2ccco2)cc1)c1cc2ccccc2oc1=O	20140*	1	-37	2	7
Cc1ccc(C(=O)NC(Cc2c[nH]c3ccccc23)C(=O)O)cc1 (stereo not given)	20051*	-2	-2	?	0
Cc1ccc(NC(=O)CN(C)C(=O)c2cccc(S(=O)(=O)NCc3cccs3)c2)cc1	3557	0	1	1	-3
